Measurements as given in ChEMBL document CHEMBL3433997, “St. Jude Leishmania screening dataset” (2016).

Assays:
Type in all cases: functional
[1] = target: Solute carrier family 2, facilitated glucose transporter member 1 (Homo sapiens) (UniProt P11166); assay: ST_JUDE_LEISH: Cytotoxicity at 2uM final concentration against transgenic Leishmania Mexicana promastigotes LmGLUT1 that are glucose transport deficient and complemented with the human glucose transporter GLUT1. Activity is measured by DNA content using SYBR green in vitro
Solute carrier family 2, facilitated glucose transporter member 1 (Homo sapiens), sequence (P11166 whole entry): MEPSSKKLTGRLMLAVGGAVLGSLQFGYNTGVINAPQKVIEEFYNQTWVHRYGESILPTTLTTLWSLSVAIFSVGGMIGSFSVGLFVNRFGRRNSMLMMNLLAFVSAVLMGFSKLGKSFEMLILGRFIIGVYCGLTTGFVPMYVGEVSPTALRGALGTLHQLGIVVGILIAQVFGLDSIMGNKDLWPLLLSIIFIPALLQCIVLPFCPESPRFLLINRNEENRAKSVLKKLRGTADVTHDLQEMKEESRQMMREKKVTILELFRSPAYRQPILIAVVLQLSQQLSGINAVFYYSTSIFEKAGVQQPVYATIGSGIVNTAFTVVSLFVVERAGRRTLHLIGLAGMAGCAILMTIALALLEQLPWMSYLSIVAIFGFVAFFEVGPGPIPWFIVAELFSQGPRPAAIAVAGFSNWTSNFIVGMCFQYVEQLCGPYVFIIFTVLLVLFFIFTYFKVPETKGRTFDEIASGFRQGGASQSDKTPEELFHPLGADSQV

[2] = target: Hexose transporter 1 (Plasmodium falciparum) (UniProt O97467); assay: ST_JUDE_LEISH: Cytotoxicity at 2uM final concentration against transgenic Leishmania Mexicana promastigotes LmPfHT that are glucose transport deficient and complemented with the Plasmodium falciparum hexose transporter. Activity is measured by DNA content using SYBR green in vitro
[3] = target: Glucose transporter (Leishmania mexicana) (UniProt O61059); assay: ST_JUDE_LEISH: Cytotoxicity at 2uM final concentration against transgenic Leishmania Mexicana promastigotes LmGT2 that are glucose transport deficient and complemented with the L. Mexicana glucose transporter 2. Activity is measured by DNA content using SYBR green in vitro

Structure (SMILES) | inhibition [1] [%] | inhibition [2] [%] | inhibition [3] [%]
COc1ccc2nccc([C@@H](O)CN3CCC(NC(=O)/C=C/c4ccc(F)c5ccccc45)CC3)c2c1 | 8.56 | 5.8 | 5.26
Cc1ccc(O)cc1Nc1ccnc2cc(-c3ccccn3)ccc12 | 5.99 | 4.26 | 3.28
Cc1cc(OCC2CCN(c3ncc(C(=O)NC4CC4)cc3Cl)CC2)ccc1F | 1.62 | 1.07 | -1.06
CN1CCN(c2cccc(-c3nnc(-c4ccc(OCC(=O)NCc5cccc(C(F)(F)F)c5)c([N+](=O)[O-])c4)o3)c2)CC1 | 8.88 | 8.11 | 6.46
CCN(CC)CCNC(=O)c1ccc(Nc2ncc([N+](=O)[O-])c(Nc3ccccc3OC)n2)cc1 | 4.77 | 4.91 | 3.73
O=S(=O)(Nc1ccc2nccc(N3CCNCC3)c2c1)c1ccc2oc3ccccc3c2c1 | 4.08 | 6.5 | 5.02
CC1CCC(NCc2ccc3c(CNC4CCC(C)CC4)c(O)ccc3c2O)CC1 (stereo not drawn) | 1.24 | -0.12 | -1.56
NC(=O)c1cccc(CNC(=O)NC[C@H]2CN(Cc3ccc(Cl)c(Cl)c3)CCO2)c1 | 7.5 | 6.84 | 6.5
CCNc1cc(C(=O)N[C@@H](Cc2ccccc2)[C@H](O)CNCc2cccc(OC)c2)c(OC)c(N2CCCCS2(=O)=O)c1 | 1.6 | 2.79 | 2.16
Cc1onc(-c2ccccc2)c1-c1nc(NCc2ccccc2Cl)no1 | 2.36 | 2.64 | 1.32
CCOC(=O)NCC(=O)Nc1cccc(-c2cccc(-c3nc4cc(C(F)(F)F)ccc4[nH]3)c2)c1 | 1.41 | 0.35 | 5.34
Clc1ncnc2ncn(Cc3cccc(Br)c3)c12 | 15.3 | 10.7 | 10.8
C=C1C(C(=O)OCC)=CN(CC)c2cc(O[C@H]3CCN(C(=O)OC(C)(C)C)C3)ccc21 | 2.71 | 2.53 | -2.32
COc1ccc2c(NN=Cc3cccc(F)c3)ccnc2c1 | 2.99 | 2.22 | 4.14
CCCS(=O)(=O)N1CCC(CO)(Cc2ccccc2C(F)(F)F)CC1 | 2.81 | 3.09 | 2.87
CCOc1cc(CC)ccc1C1CCN(CCN2CCC(NC(=O)c3ccc(-c4ccc(C#N)cc4)cc3)CC2)CC1 | -0.43 | 0.77 | 1.19
NCCCNc1nc(Nc2cccc(C(N)=O)c2)c2c(=O)[nH]ccc2n1 | -0.41 | 1.23 | 0.77
CC(=O)Nc1ccc(S(=O)(=O)Nc2ccc(Nc3nc(C)cc(N(C)C)n3)cc2)cc1 | -1.06 | 0.57 | 2.61
O=C(NCCCCN1CCC(c2ccc3c(c2OCc2ccccn2)CCCC3)CC1)c1ccc(NC(=O)c2ccc(Cl)cc2)cc1 | 2.21 | 0.31 | 2.55
Cc1cccc2nc(-c3ccc(-c4ccc(CN5CCCCC5)cc4)s3)[nH]c12 | 4.61 | 2.36 | 3.32
COc1ccc2nccc([C@@H](O)CN3CCC(NC(=O)/C=C/c4cccc(NC(C)=O)c4)CC3)c2c1 | 3.71 | 3.46 | 4.66
CCCCOc1cc2c(cc1OCC)C(C=Cc1ccc(Cl)cc1Cl)=NCC2 | 15.5 | 27.9 | 10.2
CCCC(C)C(=O)N1CCOC(COCc2cccc(C(F)(F)F)c2)(c2ccc(Cl)cc2)C1 (stereo not drawn) | -0.83 | 0.15 | -1.52
CN(C)CCOc1cc(NC(=O)Nc2ccc(Cl)cc2C(F)(F)F)ccc1I | 3.57 | 1.15 | -3.2

Structure (SMILES) | inhibition [1] [%] | inhibition [2] [%] | inhibition [3] [%]
CC1CN(c2ccc(NC(=O)c3ccc(F)cc3)cc2)CCN1Cc1cccc(F)c1 (stereo not drawn) | 3.88 | 2.84 | 4.01
CCCC(=O)NC(c1ccc(C(C)C)cc1)c1ccc2cccnc2c1O (stereo not drawn) | 2.04 | 3.11 | 0.65
Cc1ncccc1C(=O)Nc1ccc(-c2cccc(-c3nc4cccc(C)c4[nH]3)c2)cc1 | 0.98 | 0.96 | 3.38
Cc1ccccc1C(=O)Nc1cccc(-c2nc3ncccn3c2C)c1 | 3.33 | 3.11 | 1.25
OCCN1CCN(Cc2ccc(-c3cccc(-c4nc5ccccc5[nH]4)c3)cc2)CC1 | -1.4 | -2.88 | -1.5
CC(C)NC(C)(C)CN(Cc1ccc(-c2ccc(C(F)(F)F)cc2)cc1)C(=O)Cn1c(CCc2cccc(F)c2F)nc(=O)c2ccccc21 | 0.37 | -0.61 | -0.1
Cc1cccc2nc(-c3ccc(-c4ccc(NC(=O)Nc5ccc(F)c(F)c5F)cc4)s3)[nH]c12 | 1.26 | 0.06 | 0.31
CCCCN(CCCC)CCCN(CCCN(CCCC)CCCC)c1cc(C)nc(Nc2ccc3cc(Br)ccc3c2)n1 | 12 | 10.1 | 6.68
Cc1ccc(-c2nnc(Nc3ccc(CC(N)=O)cc3)c3ccccc23)cc1S(=O)(=O)NCC1CCCO1 (stereo not drawn) | 6.25 | 7.99 | 2.36
O=C(COc1ccccc1Cl)N1CCc2cc3nccc(N4CCN5CCC[C@H]5C4)c3cc21 | 6.5 | 5.14 | 6.01
Cc1ccc(O)c(C(=O)c2cc(C(=O)Nc3ccccc3C)c(=O)n(-c3ccccc3C)c2)c1 | 4.62 | 3.71 | 1.81
CN1CCN(c2ccnc3ccc(NC(=O)Nc4ccc(Cl)c(Cl)c4)cc23)CC1 | 6.24 | 6.07 | 6.56
Cc1cc(N2CCCC2)nc(Nc2ccc(NC(=O)CC(C)C)cc2)n1 | 1 | 3.11 | 2.23
NCC1CCCN1Cc1ccc(-c2ccc(-c3nc4cc(F)ccc4[nH]3)cc2)cc1 (stereo not drawn) | 8.49 | 5.64 | 4.54
COc1ccc(NC(=O)Nc2cc(C)nc3cccnc23)cc1Cn1ccnc1 | 1.73 | 1.25 | 0.47
N=C(N)NN=Cc1c2ccc(Cl)cc2c(Cl)c2ccc(Cl)cc12 | 83.8 | 23.8 | 61.9
COc1ccc2nccc([C@@H](O)CN3CCC(NCc4cn5cc(F)ccc5n4)CC3)c2c1 | 2.06 | 2.19 | -0.13
CC(=O)Nc1ccc(OCCCCN(Cc2ccccc2C(F)(F)F)c2ccc(C(F)(F)F)c(C#N)c2)c(Cl)c1 | 0.27 | 3.28 | 0.64
CC1CCN(c2nc(C(=O)Nc3ccc(F)cc3C(F)(F)F)c(C(C)C)s2)CC1 | 1.3 | 2.16 | 2.29
COc1ccc(C(=O)CC(=O)c2ccc(OC)cc2OC)c(OC)c1 | 6.03 | 4.03 | 4.43
O=C(NCc1cccc(C(F)(F)F)c1)C(c1cc2ccccc2o1)N1CCN(C(c2ccccc2)c2ccccc2)CC1 (stereo not drawn) | 1.37 | 2.33 | 0.71
COc1cc(CNCCCCCCNCc2cc(OC)cc3ccccc23)c2ccccc2c1 | 10.8 | 11.7 | 10.4
O=C(NC1CCN(Cc2cccc(C(F)(F)F)c2)CC1)c1ccc(-c2cccc(C(F)(F)F)c2)s1 | 6.34 | 3.03 | 6.14
CCOc1ccc(-c2nonc2NC(=O)c2cccc(Cl)c2)cc1OCC | 2.52 | 3.66 | -0.71

Structure (SMILES) | inhibition [1] [%] | inhibition [2] [%] | inhibition [3] [%]
CCOc1ccc(N2CCN(CCCCNC(=O)c3ccc(NC(=O)c4ccc(Cl)cc4)cc3)CC2)c(OCC)c1 | 1.06 | 1.88 | 2.35
CN1CCC(Oc2ccc(CN3CC[C@H](NC(=O)c4cccc(C#N)c4)C3)c3ccccc23)C1 (stereo partly drawn) | -0.8 | 1.42 | 2.12
CC(C)CNCc1cccc(-c2cccc(CN(CCN(C)C)C(=O)NCCc3ccccc3)c2)c1 | -1.09 | -0.75 | -4.18
COCCN(C)c1ccc(C(=O)Nc2ccccc2)cc1NS(=O)(=O)Cc1ccccc1 | 10.2 | 8.35 | 3.54
Cc1cccc2nc(-c3ccc(-c4cccc(NC(=O)c5cccc(C(N)=O)c5)c4)cc3)[nH]c12 | 3.55 | 3.07 | 2.8
Cc1ccc2c(c1)nc(N)n2C[C@H](O)c1ccccc1 | 1.01 | 1.37 | 1.1
Cc1[nH]c2ccccc2c1C(=O)C(C)Sc1nnc(-c2ccccc2Br)[nH]1 (stereo not drawn) | 0.54 | 2.81 | 0.86
Cc1cccc2nc(-c3cccc(-c4ccc(NC(=O)COc5ccccc5C(N)=O)cc4)c3)[nH]c12 | 4.4 | 4.11 | 5.02
Fc1ccc(NC(=S)NCCc2ccccc2)cc1 | 0.73 | -2.25 | 0.04
Cc1ccc(O)cc1Nc1ccnc2cc(-c3csc(CN(C)CCN(C)C)n3)ccc12 | -0.07 | -0.87 | 0.38
COc1ccc2nc3cc(Cl)ccc3c(NCCCCN)c2c1 | 2.17 | 1.49 | 0.04
O=C(C=Cc1cn(-c2ccccc2)nc1-c1cccs1)N1CCN(c2ccncc2)CC1 | 1.81 | 0.46 | -3.76
CCCC1CCNC(C(O)c2ccnc3ccc(OC)cc23)C1 (stereo not drawn) | 1.89 | 1.16 | 2.16
O=C(Nc1cccc(OC2CCN(Cc3ccccc3)CC2)c1)Nc1cccc([N+](=O)[O-])c1 | 3.41 | 2.74 | 2.57
CCC(CC)n1c(COC)cc2c3c(N)nc(N)nc3ccc21 | 33.6 | 51.1 | 37.3
Cc1noc(C)c1-c1cccc(CNCc2ccc(-c3cccc(-c4nc5cc(C(F)(F)F)ccc5[nH]4)c3)cc2)c1 | -0.48 | 1.3 | 1.67
CN1CCCN(Cc2ccc(-c3ccc(NS(=O)(=O)c4cccc5cccnc45)cc3)cc2)CC1 | 5.67 | 3.68 | 0.05
NC(=O)C1CCN(Cc2ccc(-c3cccc(-c4nc5cc(F)ccc5[nH]4)c3)cc2)CC1 | -0.89 | -0.57 | -1.49
CC(=O)C1=NN(c2ccc(C)cc2)C(c2cccs2)N1c1ccccc1 (stereo not drawn) | 2.5 | 2.74 | 2.11
Cc1cc(-c2cccc(CNCc3ccc(F)cc3)c2)ccc1S(=O)(=O)NCCN1CCCC1 | -0.89 | 0.36 | 0.1
Cc1cccc2nc(-c3ccc(-c4cccc(NC(=O)C(=O)c5cccn5C)c4)cc3)[nH]c12 | 4.58 | 2.19 | 2.29
CC(Oc1ccc(Cl)cc1Cl)c1nc(-c2ccc(NC(=O)c3ccco3)cc2)no1 (stereo not drawn) | 2.46 | 1.87 | -0.2
CCC[C@@H]([C@@H](CC1CCCCC1)C(=O)N[C@H](C(=O)Nc1nccs1)C(C)(C)SCCNC(=O)OCc1ccccn1)N(O)C=O | -3.15 | -0.71 | 8.17
